Compounds with a hit are over-represented: about 4.1% of the library has one in this group of screens.
ssDAF-12 act – S. stercoralis DAF-12 nuclear receptor activators, primary screen, cell-based, luminescence, HEK293, GRIP1 co-expression, lit1-tk-luc. Nuclear hormone receptor DAF-12 (Strongyloides stercoralis). HEK293 ssDAF-12/GRIP1 lit1-tk-luc reporter; % of 3 µM dafachronic acid response. activation, % at 6.8 µM. 370,000 tested, 1% active;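 active = activation above the mean over all tested compounds plus 3 SD, cut at about 0.9% in these data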
DAX1 inh-1 – DAX1 (NR0B1) inhibitors on StAR promoter, primary screen, cell-based, luminescence, SF-1 (NR5A1), full-length DAX-1 | HEK293T StAR-luciferase reporter, SF-1/DAX-1 repression relief | inhibition, % at 6.8 µM | 370,000 tested, 1.1% active;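 active = inhibition above the mean over all tested compounds plus 3 SD, cut at about 3.6% in these data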;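 note: higher inhibition means more luminescence from relief of DAX-1 repression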
DAX1 inh-2 – DAX1 (NR0B1) inhibitors, primary screen, cell-based, HEK293, Gal4-DAX1, luciferase luminescence; inhibition, % at 6.75 µM; 340,000 tested, 0.99% active; HEK293 Gal4-DAX1 luciferase reporter; AID 504766, 2011; Nuclear receptor subfamily 0 group B member 1 (Homo sapiens), P51843;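 active = inhibition above the mean over all tested compounds plus 3 SD, cut at about 4.2% in these data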;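 note: inhibition shows as a rise in luminescence from relieved DAX1 repression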
Target sequence (P51843 207-470 limits assumed): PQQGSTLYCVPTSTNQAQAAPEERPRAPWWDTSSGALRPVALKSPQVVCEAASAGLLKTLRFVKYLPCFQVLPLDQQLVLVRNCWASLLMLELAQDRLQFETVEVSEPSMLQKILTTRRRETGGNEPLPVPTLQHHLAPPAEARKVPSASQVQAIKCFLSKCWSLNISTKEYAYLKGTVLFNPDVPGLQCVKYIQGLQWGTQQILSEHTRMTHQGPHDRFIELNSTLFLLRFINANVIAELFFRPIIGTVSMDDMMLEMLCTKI
hgDAF-12 ag – H. glycines DAF-12 receptor agonists, primary screen, cell-based, luminescence, HEK293, GAL4 fusion, UAS-luciferase; Nuclear hormone receptor DAF-12 (Heterodera glycines), GAL4 fusion; HEK293 GAL4-hgDAF12 UAS-luciferase reporter, agonist luminescence; normalized to butyrate control; activation, % at 6.8 µM; 370,000 tested, 1.8% active;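 active = activation above a cutoff set at the mean of all screened compounds plus 3 SD, cut at about 10% in these data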
hcDAF12 agonist – H. contortus DAF-12 nuclear receptor activators, primary screen, cell-based, luminescence, HEK293, lit1-tk-luc reporter | HEK293 hcDAF-12 lit1-tk-luc reporter; 0% DMSO, 100% Δ7-dafachronic acid | activation, % at 6.8 µM | 370,000 tested, 1.4% active | AID 652067, 2013;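 active = activation above the mean of all tested compounds plus 3 SD, cut at about 5.5% in these data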
LXRb hcDAF ctr – LXR agonists, Gal4 luciferase reporter, confirmation, counter-screen for hcDAF-12 agonist project, cell-based, luminescence, HEK293, H. contortus campaign; 3,400 tested, under 10 active; shares compounds with hcDAF12 agonist; HEK293 Gal4-LXR tk-luc reporter, 24 h; normalized: DMSO 0%, positive control 100%; activation, % at 6.8 µM;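 active = mean percent activation of the reporter above a cutoff set as the average over tested compounds plus their standard deviation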
Target sequence (P55055 whole entry, looked up, the tested form may be a part): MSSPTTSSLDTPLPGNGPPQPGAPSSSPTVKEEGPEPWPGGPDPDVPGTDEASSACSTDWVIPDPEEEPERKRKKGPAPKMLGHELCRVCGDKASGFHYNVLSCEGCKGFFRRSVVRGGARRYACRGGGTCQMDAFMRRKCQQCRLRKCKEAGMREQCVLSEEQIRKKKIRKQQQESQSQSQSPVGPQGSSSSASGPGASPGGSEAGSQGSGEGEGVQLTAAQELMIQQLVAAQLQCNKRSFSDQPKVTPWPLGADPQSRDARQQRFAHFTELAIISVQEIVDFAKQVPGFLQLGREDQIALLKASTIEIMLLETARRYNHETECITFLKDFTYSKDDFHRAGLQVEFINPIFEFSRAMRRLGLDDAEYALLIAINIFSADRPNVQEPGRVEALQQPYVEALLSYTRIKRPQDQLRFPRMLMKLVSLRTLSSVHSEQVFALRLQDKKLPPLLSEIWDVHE
hcDAF12 conf – H. contortus DAF-12 receptor agonists, confirmation, cell-based, luminescence, HEK293, lit1-tk-luc, triplicate | activation, % at 6.8 µM | AID 743032, 2013 | 3,400 tested, 61% active | shares compounds with hcDAF12 agonist | HEK293 hcDAF-12 lit1-tk-luc reporter; % of Δ7-dafachronic acid response;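 active = mean activation across triplicate tests above the threshold derived from the earlier primary screen, cut at about 5.5% in these data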
hgDAF12 ag – H. glycines DAF-12 receptor agonists, confirmation, cell-based, luminescence, HEK293, GAL4-LBD fusion | shares compounds with hgDAF-12 ag | HEK293 GAL4-hgDAF12 luciferase reporter, agonist mode; percent of butyrate response | activation, % at 6.8 µM | 3,300 tested, 80% active;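 active = mean activation over triplicate wells above the hit cutoff derived from the earlier primary screen, cut at about 11% in these data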
LXR ag 2 – LXR agonists, Gal4 luciferase reporter, confirmation, counter-screen for hgDAF-12 agonist project, cell-based, luminescence, HEK293, H. glycines campaign. AID 743051, 2013. shares compounds with hgDAF-12 ag. 24 h. activation, % at 6.8 µM. 3,300 tested, under 10 active;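 active = mean activation of the triplicate above a set limit carried over from the primary screen, none filed active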
Each line names hits and unclear results; the compound was inactive in the other large screens (follow-up assays come after a bar, where shown); ! = not active in a repeat.

CCN(CCn1cccn1)C(=O)c1cc(COc2cc(C)ccc2C)on1	ssDAF-12 act 1.7, hgDAF-12 ag 14, hcDAF12 agonist 7.5 | LXRb hcDAF ctr inactive | hcDAF12 conf inactive | hgDAF12 ag 12 | LXR ag 2 inactive
Cc1ccc(NC(=O)c2ccc(Cl)cc2Cl)cc1O	ssDAF-12 act 1.9, DAX1 inh-2 7.7, hgDAF-12 ag 17, hcDAF12 agonist 9.6 | LXRb hcDAF ctr inactive | hcDAF12 conf 6.2 | hgDAF12 ag 15 | LXR ag 2 inactive
O=C(Nc1ccc(Br)cc1)OC1CC2CC1[C@H]1CCCCN1C2 (stereo partly drawn)	none (no result: DAX1 inh-2)
O=[N+]([O-])c1cccc(-c2csc(Nc3ccccc3)n2)c1	ssDAF-12 act 0.9, hgDAF-12 ag 14.4, hcDAF12 agonist 6.8 | LXRb hcDAF ctr inactive | hcDAF12 conf 8.0 | hgDAF12 ag 17.2 | LXR ag 2 inactive
CSc1ccc(C=Nn2c(-c3cc(C)[nH]n3)n[nH]c2=S)cc1	none (no result: DAX1 inh-2)
CCOC(=O)c1c(C)nc2c(C)cccn12	none
Cn1c(N)c(C(=O)CCc2ccccc2)c(=O)n(C)c1=O	DAX1 inh-1 4.5, hgDAF-12 ag 21, hcDAF12 agonist 10 (no result: DAX1 inh-2) | LXRb hcDAF ctr inactive | hcDAF12 conf 6.8 | hgDAF12 ag inactive | LXR ag 2 inactive
C=CCN(Cc1ccc(OC)cc1OC)C(C#Cc1ccccc1)c1ccccc1 (stereo not drawn)	none (no result: DAX1 inh-1, DAX1 inh-2)
O=S1(=O)c2ccc(Br)cc2OC[C@@H](Cc2ccccc2)N1Cc1cn(CCC2OCCCO2)nn1	none (no result: DAX1 inh-2)
CC(C)CNC(=O)OCc1cn(Cc2ccccc2C(F)(F)F)nn1	none (no result: DAX1 inh-2)
CCCC[C@H](C(=O)N(C)c1cccc(OC)c1)[C@@H](O)c1ccc(C(C)=O)cc1	none (no result: DAX1 inh-2)
Cc1ccc(NC(=O)/C=C/c2cccs2)c([N+](=O)[O-])c1	hgDAF-12 ag 14, hcDAF12 agonist 6.8 | LXRb hcDAF ctr inactive | hcDAF12 conf 6.5 | hgDAF12 ag 19 | LXR ag 2 inactive
Cc1ccc2nc(-c3ccc(NC(=S)NCC(C)(C)CN(C)C)cc3)sc2c1	DAX1 inh-1 4.0, DAX1 inh-2 13, hgDAF-12 ag 18, hcDAF12 agonist 7.8 | LXRb hcDAF ctr inactive | hcDAF12 conf inactive | hgDAF12 ag 13 | LXR ag 2 inactive
CCOC(=O)c1csc(NC(=O)C2CCCN(S(=O)(=O)c3cc(OC)ccc3OC)C2)n1 (stereo not drawn)	none (no result: DAX1 inh-2)
O=C1N2CCc3ccccc3C2CS(=O)(=O)N1CCc1ccccc1 (stereo not drawn)	none (no result: DAX1 inh-2)
C/C(N)=C(/C#N)C(=O)CSc1nc2ccc(C)cc2[nH]1	ssDAF-12 act 1.4, DAX1 inh-1 4.3, hgDAF-12 ag 17.2, hcDAF12 agonist 10.7 | LXRb hcDAF ctr inactive | hcDAF12 conf 7.1 | hgDAF12 ag 16.2 | LXR ag 2 inactive
O=C(NCCc1ccccc1)OCc1cn(Cc2ccccc2Cl)nn1	none (no result: DAX1 inh-2)
CCCc1nc2c3ccccc3ccn2c1Cc1ccccc1	ssDAF-12 act 1.3, DAX1 inh-1 4.1, hgDAF-12 ag 23.1, hcDAF12 agonist 7.0 (no result: DAX1 inh-2) | LXRb hcDAF ctr inactive | hcDAF12 conf 11.9 | hgDAF12 ag 16.5 | LXR ag 2 inactive
CCOC(=O)N(C)[C@H]1C[C@H]2c3cc(-c4ccccc4C)ccc3CCN2C[C@H]1[C@H](C)O	none (no result: DAX1 inh-2)
O=C(N/N=C/c1cn(-c2ccccc2)nc1-c1cc2ccccc2o1)c1ccncc1	ssDAF-12 act 2.0, hgDAF-12 ag 19.2, hcDAF12 agonist 6.8 | LXRb hcDAF ctr inactive | hcDAF12 conf inactive | hgDAF12 ag 15.4 | LXR ag 2 inactive
CCN(CC(=O)Nc1ccc2c(c1)OCCO2)C(=O)COc1cc(C)ccc1Cl	none
COc1ccc(Cn2ccc3ccc(-c4ccc5ccn(C(=O)c6cccc(OC)c6)c5c4)cc32)cc1	none (no result: DAX1 inh-2)
Cc1c(C(=O)Nc2ccc(Br)cc2)cnn1C	ssDAF-12 act 2.3, hgDAF-12 ag 15.0, hcDAF12 agonist 11.2 | LXRb hcDAF ctr inactive | hcDAF12 conf 6.1 | hgDAF12 ag 12.5 | LXR ag 2 inactive
COc1ccccc1-c1noc(-c2cccs2)n1	hgDAF-12 ag 19, hcDAF12 agonist 8.7 | LXRb hcDAF ctr inactive | hcDAF12 conf inactive | hgDAF12 ag 23 | LXR ag 2 inactive
CC(=O)Nc1cccc(-c2csc(N)n2)c1	none
O=[N+]([O-])c1ccccc1COc1ccc(Cl)c2cccnc12	DAX1 inh-2 4.8, hgDAF-12 ag 15, hcDAF12 agonist 9.1 | LXRb hcDAF ctr inactive | hcDAF12 conf 7.8 | hgDAF12 ag 16 | LXR ag 2 inactive
O=C(Nc1ccc(Cl)c(Cl)c1)c1ccc2c(c1)OCO2	ssDAF-12 act 3.0, hgDAF-12 ag 19, hcDAF12 agonist 9.7 | LXRb hcDAF ctr inactive | hcDAF12 conf 7.2 | hgDAF12 ag 22 | LXR ag 2 inactive
CCOc1ccc(-c2c(=O)n(O)c3ccccc3[n+]2[O-])cc1	hgDAF-12 ag 20.7, hcDAF12 agonist 7.8 | LXRb hcDAF ctr inactive | hcDAF12 conf inactive | hgDAF12 ag 41.0 | LXR ag 2 inactive
CC1(C)Cc2c(c(N3CCOCC3)nc3sc(C(=O)Nc4cccc(Cl)c4)c(N)c23)CO1	none
O=C(Nc1ccc2c(c1)OCO2)c1ccc2c(c1)OCO2	ssDAF-12 act 2.1, hgDAF-12 ag 14, hcDAF12 agonist 7.3 | LXRb hcDAF ctr inactive | hcDAF12 conf 9.3 | hgDAF12 ag 15 | LXR ag 2 inactive
CSc1ccccc1-c1nnc(-c2ccc(C)cc2)o1	ssDAF-12 act 1.7, hgDAF-12 ag 15, hcDAF12 agonist 10 | LXRb hcDAF ctr inactive | hcDAF12 conf 8.8 | hgDAF12 ag 15 | LXR ag 2 inactive
CN(C)C=Nc1ccc2nn(-c3ccccc3)nc2c1	ssDAF-12 act 1.2, DAX1 inh-1 4.4, hgDAF-12 ag 14.7, hcDAF12 agonist 6.7 | LXRb hcDAF ctr inactive | hcDAF12 conf 8.2 | hgDAF12 ag 22.4 | LXR ag 2 inactive
Cc1ccc(NC(=O)OCCCN2C(=O)CCC23CCC(C)CC3)cc1 (stereo not drawn)	none (no result: DAX1 inh-2)
CCCCNC(=O)C[C@H]1C[C@@]2(C(=O)OC)C(=C[C@H](C3CCCC3)O[C@@H]2C)N(CCc2ccc(OC)c(OC)c2)C1=O	none (no result: DAX1 inh-2)
